The results in this text go back to ChEMBL document CHEMBL3988442, “University of Dundee, Small-Polar-MMV Screening Library” (2021).

What all share (set-up): scale not given: direction of the effect not stated beside the values
Assay [1] has as its target Protein translocase subunit SecA (Escherichia coli (strain K12)) (UniProt P10408). The experiment in a line: Assay to Identify E. coli SecA ATPase Inhibitors. The following applies: 30 µM. It is filed as functional.
For assay [2], the target named is T1, Ubiquitin-activating enzyme e1, putative (Leishmania donovani (strain BPK282A1)) (UniProt E9BSI1).
T1 sequence (whole entry): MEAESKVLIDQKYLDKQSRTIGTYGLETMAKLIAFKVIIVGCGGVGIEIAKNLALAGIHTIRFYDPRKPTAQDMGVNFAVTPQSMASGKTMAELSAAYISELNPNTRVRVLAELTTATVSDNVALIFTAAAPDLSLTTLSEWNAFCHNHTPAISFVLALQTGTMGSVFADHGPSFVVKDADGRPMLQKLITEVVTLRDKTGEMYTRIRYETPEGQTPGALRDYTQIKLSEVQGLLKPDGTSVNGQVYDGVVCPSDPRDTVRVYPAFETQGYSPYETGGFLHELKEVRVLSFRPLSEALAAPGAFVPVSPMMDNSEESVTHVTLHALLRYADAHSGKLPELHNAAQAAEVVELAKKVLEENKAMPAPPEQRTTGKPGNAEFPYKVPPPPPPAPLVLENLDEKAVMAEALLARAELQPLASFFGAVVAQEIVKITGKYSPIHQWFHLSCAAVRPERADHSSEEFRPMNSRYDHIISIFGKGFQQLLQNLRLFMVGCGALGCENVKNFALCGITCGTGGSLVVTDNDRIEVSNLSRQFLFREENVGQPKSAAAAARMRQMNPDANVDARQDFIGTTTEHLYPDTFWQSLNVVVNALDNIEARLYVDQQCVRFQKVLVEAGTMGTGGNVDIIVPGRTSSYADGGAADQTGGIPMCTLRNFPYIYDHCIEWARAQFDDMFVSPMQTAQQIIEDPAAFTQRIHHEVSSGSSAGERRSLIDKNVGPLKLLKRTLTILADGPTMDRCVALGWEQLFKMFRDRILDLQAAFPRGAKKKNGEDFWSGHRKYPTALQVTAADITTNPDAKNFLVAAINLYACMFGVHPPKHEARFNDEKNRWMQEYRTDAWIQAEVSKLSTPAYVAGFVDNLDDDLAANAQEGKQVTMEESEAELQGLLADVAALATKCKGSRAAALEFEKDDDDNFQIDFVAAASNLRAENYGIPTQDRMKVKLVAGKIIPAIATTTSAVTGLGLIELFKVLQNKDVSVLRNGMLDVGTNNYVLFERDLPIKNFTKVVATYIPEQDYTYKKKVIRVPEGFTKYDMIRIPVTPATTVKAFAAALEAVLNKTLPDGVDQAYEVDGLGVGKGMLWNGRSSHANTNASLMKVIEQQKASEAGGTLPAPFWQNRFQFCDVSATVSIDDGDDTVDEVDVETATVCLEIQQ
The experiment in a line: Leishmania donovani Ubiquitin Activating Enzyme (LdE1). It is filed as functional. The following applies: 30 µM.

Assay [3] deals with Sialic acid-binding Ig-like lectin 9 (Homo sapiens) (UniProt Q9Y336). The experiment in a line: Hs-Siglec9 ALPHAscreen SOP 20170721. Conditions: 10 µM. A general note: Alpha assays give light when donor and acceptor beads are brought close together.
The subject of the next assay is Trypanosoma cruzi. The experiment in a line: Trypanosoma cruzi phosphomannomutase and mannose-1-phosphate guanylyltransferase assay. Conditions: 10 µM. The format is functional.
Assay [4] deals with T2, Arginase-2, mitochondrial (Homo sapiens) (UniProt P78540).
T2 sequence (whole entry): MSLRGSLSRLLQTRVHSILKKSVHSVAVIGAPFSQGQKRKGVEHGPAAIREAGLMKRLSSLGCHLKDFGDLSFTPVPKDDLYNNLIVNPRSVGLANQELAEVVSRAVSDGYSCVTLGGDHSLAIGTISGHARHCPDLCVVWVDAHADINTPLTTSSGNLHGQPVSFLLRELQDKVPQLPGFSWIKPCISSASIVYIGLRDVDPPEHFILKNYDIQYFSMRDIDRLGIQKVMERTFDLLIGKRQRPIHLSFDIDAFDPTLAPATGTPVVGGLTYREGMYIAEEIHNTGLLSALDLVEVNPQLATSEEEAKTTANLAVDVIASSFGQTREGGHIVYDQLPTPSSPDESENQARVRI
The experiment in a line: in vitro enzyme assay to detect the production of urea directly proportional to the activity of Arginase II. Further: in the data most compounds retested in dose-response had high values. The format is functional. The following applies: 33.3 µM.

Assay [5] concerns the target T3, Proteasome subunit beta (Trypanosoma cruzi) (UniProt O96673).
T3 sequence (whole entry): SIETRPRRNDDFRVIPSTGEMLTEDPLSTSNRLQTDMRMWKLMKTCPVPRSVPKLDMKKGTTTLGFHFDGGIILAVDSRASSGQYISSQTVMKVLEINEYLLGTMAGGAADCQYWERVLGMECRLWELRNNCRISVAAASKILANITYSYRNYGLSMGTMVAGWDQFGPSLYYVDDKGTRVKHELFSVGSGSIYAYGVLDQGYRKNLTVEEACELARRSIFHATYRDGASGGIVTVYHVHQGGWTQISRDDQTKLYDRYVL
The experiment in a line: Trypanosoma cruzi proteasome chymotrypsin-like activity (TcProtChymo) assay. Further: in the data most compounds retested in dose-response had high values. The format is functional. The following applies: 9.37 µM.

The species entered for a further assay is Homo sapiens. The experiment in a line: To identify inhibition of the IFN signalling (Jak-Stat) pathway via expression of an eGFP reporter gene under the control of an IFN-stimulated response element (ISRE) containing MxA promoter. The following applies: 30 µM. It is filed as functional. Background: Reporter assays use an easily measured gene product as a stand-in for the process of interest.

Assay [6] concerns the target T4, Tyrosyl-tRNA synthetase, putative (Trypanosoma cruzi (strain CL Brener)) (UniProt Q4DSP6).
T4 sequence (whole entry): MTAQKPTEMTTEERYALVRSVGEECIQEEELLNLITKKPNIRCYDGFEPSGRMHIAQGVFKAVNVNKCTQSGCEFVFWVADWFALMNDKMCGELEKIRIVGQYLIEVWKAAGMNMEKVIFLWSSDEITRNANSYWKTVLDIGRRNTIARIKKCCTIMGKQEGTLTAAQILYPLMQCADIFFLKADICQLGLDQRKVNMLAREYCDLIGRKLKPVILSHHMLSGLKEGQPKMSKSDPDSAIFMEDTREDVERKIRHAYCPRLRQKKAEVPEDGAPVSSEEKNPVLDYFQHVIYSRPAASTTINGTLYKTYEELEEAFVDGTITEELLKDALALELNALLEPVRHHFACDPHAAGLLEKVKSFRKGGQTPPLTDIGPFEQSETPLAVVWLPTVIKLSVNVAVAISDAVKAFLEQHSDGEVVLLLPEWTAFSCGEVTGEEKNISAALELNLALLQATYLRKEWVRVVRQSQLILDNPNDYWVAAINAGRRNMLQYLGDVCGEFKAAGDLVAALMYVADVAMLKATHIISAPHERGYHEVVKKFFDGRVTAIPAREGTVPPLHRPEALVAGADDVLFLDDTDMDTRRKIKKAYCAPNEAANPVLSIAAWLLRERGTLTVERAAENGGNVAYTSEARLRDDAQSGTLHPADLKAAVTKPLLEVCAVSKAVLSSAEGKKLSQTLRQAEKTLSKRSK
The experiment in a line: Trypanosoma cruzi tyrosyl tRNA synthetase (TcYRS) _High Tyrosine SOP. Further: in the data most compounds retested in dose-response had high values. Conditions: 30 µM. The format is functional.

The target in assay [7] is T4, Tyrosyl-tRNA synthetase, putative (Trypanosoma cruzi (strain CL Brener)). The experiment in a line: Trypanosoma cruzi tyrosyl tRNA synthetase (TcYRS) SOP. It is filed as functional. Conditions: 30 µM.
In assay [8] the target is Chromo domain-containing protein 1 (Saccharomyces cerevisiae (strain ATCC 204508 / S288c) (Baker's yeast)) (UniProt P32657). The experiment in a line: ScCHD-1 Enzyme Inhibition Assay. Further: in the data most compounds retested in dose-response had high values. It is filed as functional. Conditions: 30 µM.

For part of these data: Results with a measured potency or affinity are listed apart.

Sequence of Sialic acid-binding Ig-like lectin 9 (Homo sapiens) (Q9Y336 whole entry): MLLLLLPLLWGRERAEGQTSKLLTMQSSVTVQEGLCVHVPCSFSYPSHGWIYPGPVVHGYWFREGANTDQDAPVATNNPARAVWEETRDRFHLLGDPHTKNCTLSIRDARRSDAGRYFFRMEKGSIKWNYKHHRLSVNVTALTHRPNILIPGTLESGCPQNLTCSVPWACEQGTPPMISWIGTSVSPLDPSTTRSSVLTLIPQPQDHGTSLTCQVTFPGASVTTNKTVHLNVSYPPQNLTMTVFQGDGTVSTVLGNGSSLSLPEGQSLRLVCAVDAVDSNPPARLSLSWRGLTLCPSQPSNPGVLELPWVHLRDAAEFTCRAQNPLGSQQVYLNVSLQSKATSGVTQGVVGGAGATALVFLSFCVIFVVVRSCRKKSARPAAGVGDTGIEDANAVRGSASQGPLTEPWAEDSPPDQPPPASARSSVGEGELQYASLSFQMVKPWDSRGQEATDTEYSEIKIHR
Sequence of Chromo domain-containing protein 1 (Saccharomyces cerevisiae (strain ATCC 204508 / S288c) (Baker's yeast)) (P32657 whole entry, the tested form may be a part): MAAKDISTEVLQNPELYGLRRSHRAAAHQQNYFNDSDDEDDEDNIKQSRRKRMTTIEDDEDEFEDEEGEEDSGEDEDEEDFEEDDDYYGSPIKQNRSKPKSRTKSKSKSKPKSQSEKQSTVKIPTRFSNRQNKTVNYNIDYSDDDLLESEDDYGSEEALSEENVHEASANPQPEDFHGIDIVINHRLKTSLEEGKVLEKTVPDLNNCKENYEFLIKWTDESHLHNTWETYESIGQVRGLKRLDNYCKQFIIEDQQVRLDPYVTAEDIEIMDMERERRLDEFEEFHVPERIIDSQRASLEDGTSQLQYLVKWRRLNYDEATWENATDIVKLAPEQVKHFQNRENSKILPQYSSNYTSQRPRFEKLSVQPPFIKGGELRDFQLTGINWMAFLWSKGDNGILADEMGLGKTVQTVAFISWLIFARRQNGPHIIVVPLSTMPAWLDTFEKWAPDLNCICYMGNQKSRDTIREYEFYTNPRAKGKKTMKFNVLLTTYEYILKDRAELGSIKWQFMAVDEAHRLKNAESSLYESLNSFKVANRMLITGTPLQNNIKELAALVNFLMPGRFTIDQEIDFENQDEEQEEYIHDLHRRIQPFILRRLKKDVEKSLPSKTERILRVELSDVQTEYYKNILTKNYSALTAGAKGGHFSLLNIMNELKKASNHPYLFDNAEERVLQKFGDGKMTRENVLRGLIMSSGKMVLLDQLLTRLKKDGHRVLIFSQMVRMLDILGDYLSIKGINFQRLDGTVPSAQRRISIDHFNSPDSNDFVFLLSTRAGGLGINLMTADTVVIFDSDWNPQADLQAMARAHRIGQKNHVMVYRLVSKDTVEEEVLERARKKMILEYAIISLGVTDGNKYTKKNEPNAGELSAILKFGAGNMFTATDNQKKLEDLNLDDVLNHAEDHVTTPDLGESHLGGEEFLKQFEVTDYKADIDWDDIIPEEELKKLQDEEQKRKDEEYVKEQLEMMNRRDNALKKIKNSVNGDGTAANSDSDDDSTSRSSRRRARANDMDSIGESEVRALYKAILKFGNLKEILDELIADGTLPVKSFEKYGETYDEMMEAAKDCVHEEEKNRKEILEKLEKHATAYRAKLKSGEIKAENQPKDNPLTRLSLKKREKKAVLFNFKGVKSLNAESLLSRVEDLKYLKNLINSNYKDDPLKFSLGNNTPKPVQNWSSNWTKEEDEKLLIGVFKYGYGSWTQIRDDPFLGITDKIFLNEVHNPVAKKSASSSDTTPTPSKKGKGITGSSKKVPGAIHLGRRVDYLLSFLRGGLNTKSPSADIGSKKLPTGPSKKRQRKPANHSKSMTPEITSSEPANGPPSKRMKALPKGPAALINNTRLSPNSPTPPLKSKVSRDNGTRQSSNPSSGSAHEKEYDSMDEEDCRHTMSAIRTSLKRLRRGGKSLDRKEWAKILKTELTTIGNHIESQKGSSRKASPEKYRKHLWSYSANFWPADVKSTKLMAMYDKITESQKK
Sequence of Protein translocase subunit SecA (Escherichia coli (strain K12)) (P10408 whole entry): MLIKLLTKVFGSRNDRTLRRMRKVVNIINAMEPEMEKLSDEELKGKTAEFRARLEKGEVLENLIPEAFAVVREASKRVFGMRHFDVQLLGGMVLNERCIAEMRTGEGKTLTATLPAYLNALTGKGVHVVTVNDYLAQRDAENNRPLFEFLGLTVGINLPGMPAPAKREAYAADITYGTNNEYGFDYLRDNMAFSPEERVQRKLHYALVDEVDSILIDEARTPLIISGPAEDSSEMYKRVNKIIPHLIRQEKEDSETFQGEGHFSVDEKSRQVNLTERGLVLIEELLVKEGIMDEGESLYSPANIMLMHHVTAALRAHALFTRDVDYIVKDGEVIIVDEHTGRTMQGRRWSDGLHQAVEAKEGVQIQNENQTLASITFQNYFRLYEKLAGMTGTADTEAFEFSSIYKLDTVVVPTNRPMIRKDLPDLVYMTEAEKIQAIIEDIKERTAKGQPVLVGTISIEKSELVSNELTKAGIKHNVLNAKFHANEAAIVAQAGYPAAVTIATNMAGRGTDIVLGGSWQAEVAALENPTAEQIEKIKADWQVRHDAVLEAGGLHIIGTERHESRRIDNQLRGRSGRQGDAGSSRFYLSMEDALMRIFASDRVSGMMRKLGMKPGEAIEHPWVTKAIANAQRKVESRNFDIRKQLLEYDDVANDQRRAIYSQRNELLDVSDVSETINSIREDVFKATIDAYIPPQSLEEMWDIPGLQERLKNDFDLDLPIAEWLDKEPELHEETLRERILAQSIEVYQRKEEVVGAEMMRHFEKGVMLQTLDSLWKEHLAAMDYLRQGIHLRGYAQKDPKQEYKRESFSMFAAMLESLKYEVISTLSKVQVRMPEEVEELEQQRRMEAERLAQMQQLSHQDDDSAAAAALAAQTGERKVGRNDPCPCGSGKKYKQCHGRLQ

Turning to `CN(C)CCOCC1CN(Cc2ccsc2)Cc2ccnn2C1` (stereo not given), the Percent Effect in assay [1] was -2.84%; in assay [2] it was -1.3%; in [3] it was 1.33%; in the assay with Trypanosoma cruzi, -3.41%; in assay [4] it was -1.62%; in assay [5], 2.21%. Moreover, the Percent Effect in the assay filed under Homo sapiens is -1.71%; in assay [6], 1.58%; in assay [7], 2.56%; in [8], 0.0554%.
As for `O=C(NCC(=O)N1CCc2ccccc2C1)c1ccoc1`, the Percent Effect in [1] was -0.143%; in [2] it was 15.6%; in [3] it was -3.75%; with Trypanosoma cruzi it was -7.46%; in assay [4] it was 1.43%; in [5], 18.1%. Further, the Percent Effect was 23.4% in the assay listed under Homo sapiens, 3.92% in [6], 9.41% in assay [7] and -10.6% in assay [8].
In the case of `C1CC(CN2CCOCC3(CCN(C4CCOCC4)C3)C2)CCO1` (stereo not given), the Percent Effect is -5.96% in [1]; 9.09% in [2]; -7.57% in assay [3]; 6.13% in the assay with Trypanosoma cruzi; -6.88% in [4]; 13.7% in assay [5]. In addition, the Percent Effect stood at 3.41% in the assay filed under Homo sapiens, 6.84% in [6], 10.3% in [7] and 0.2% in [8].
As for `O=C1COC2(COCCN(Cc3ccsc3)C2)CN1c1ccc(F)cc1` (stereo not given), the Percent Effect in assay [1] is -4.18%; in [2], 1.3%; in assay [3], 13.2%; in the assay with Trypanosoma cruzi, -5.36%; in [4], 1.22%; in [5] it was 10.3%. In addition, the Percent Effect was -0.829% in the assay filed under Homo sapiens, 4.74% in assay [6], 7.69% in assay [7] and -1.9% in assay [8].
For `CCc1nc(C2CCCN2CCc2ccccn2)no1` (stereo not given), the Percent Effect in assay [1] was 0.816%; in [2] it was 20.5%; in assay [3], -18.3%; in the assay on Trypanosoma cruzi it was 5.35%; in assay [4] it was 1.23%; in assay [5], 18.7%. In addition, the Percent Effect in the assay filed under Homo sapiens was 23.6%; in assay [6], 10.1%; in assay [7], 20.5%; in [8], -7.66%.
With `CC(C)c1cc(NC(=O)CN2CCC(N3CCNC3=O)CC2)on1`, the Percent Effect in [1] is -2.95%; in assay [2], 15.6%; in [3] it was 8.63%; in the assay on Trypanosoma cruzi it was -6.16%; in assay [4], 1.02%; in assay [5], 0.877%. Moreover, the Percent Effect in the assay listed under Homo sapiens was 23.3%; in assay [6], 5.88%; in assay [7] it was 11.8%; in [8] it was -7.14%.
Take `COc1cc(C(=O)N2CCCS2(=O)=O)ccc1C`: the Percent Effect was -4.9% in assay [1]; -2.67% in assay [2]; -1.38% in assay [3]; 4.82% in the assay with Trypanosoma cruzi; -3.99% in assay [4]; 14.7% in assay [5]. Also, the Percent Effect in the assay filed under Homo sapiens was 1.35%; in assay [6] it was 4.74%; in [7], 10.3%; in [8], -8.07%.
Regarding `CN(c1ccncn1)C1CC2(CCN(C(=O)c3ccsc3)C2)C1` (stereo not given), the Percent Effect in [1] is -2.12%; in [2], 22.7%; in assay [3], 0.226%; in the assay on Trypanosoma cruzi it was 3.55%; in assay [4], -4.42%; in assay [5], 17.2%. Further, the Percent Effect in the assay filed under Homo sapiens was 11.8%; in assay [6] it was 0%; in [7], 17.5%; in assay [8], -21.9%.
As for `Cn1cc(NC(=O)N2CCC(NS(C)(=O)=O)CC2)ccc1=O`, the Percent Effect in [1] is 1.1%; in assay [2], 48.7%; in assay [3], 0.0157%; in the assay on Trypanosoma cruzi, -2.54%; in assay [4], 13.9%; in [5], 1.11%. Further, the Percent Effect in the assay filed under Homo sapiens is 18.1%; in assay [6] it was -9.09%; in [7], -13.2%; in assay [8], -0.842%.
With `O=C(Cc1cccs1)N1CC[C@H]2[C@@H]1CCC(=O)N2c1cccnc1`, the Percent Effect in [1] was -2.81%; in [2] it was 29.9%; in assay [3], -3.71%; in the assay on Trypanosoma cruzi it was -1.31%; in [4] it was 1.37%; in [5] it was 16.1%. Also, the Percent Effect is -2.71% in the assay listed under Homo sapiens, 3.87% in [6], 7.5% in assay [7] and -11% in [8].
For the molecule `NCc1cn(-c2ccccc2C(=O)NCc2ccccc2)cn1`, the Percent Effect in assay [1] is -2.27%; in assay [2], 14.7%; in assay [3] it was 1.6%; in the assay with Trypanosoma cruzi, -0.592%; in [4] it was 1.33%; in assay [5] it was 10.2%. Moreover, the Percent Effect was 26.2% in the assay filed under Homo sapiens, 6.35% in assay [6], 15% in assay [7] and -23.1% in assay [8].
In the case of `O=C(O)c1ccc2ccc(N3CCN(CC4CC4)CC3)n2c1`, the Percent Effect was -3.4% in [1]; 14.3% in [2]; 1.31% in assay [3]; 3.38% in the assay with Trypanosoma cruzi; 2.74% in assay [4]; 9.7% in [5]. The Percent Effect in the assay filed under Homo sapiens was 7.8%; in [6] it was 18.4%; in assay [7], 12.5%; in [8] it was -4.22%.
